# Reference: the supplement of paper PMC12494721
# Where a name gives a salt, the structure may show the parent alone. A number with no mark means an inactive call.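 Rule for the calls: for the amine columns active = adjusted P below 0.05 in both replicates with a change the same way and a mean fold change under 0.8 or over 1.25; inactive = the rest.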
# System: Ruminococcus gnavus DSM 108212
# Assay: fold change of Tryptamine concentration vs plate DMSO controls (fold change (ratio)); higher = more amine produced, active = hit call of the paper (significant change in both replicates, either direction)
# Conditions: 20 µM; incubation time: 27 h, anaerobic, 37 °C
# Summary of the method: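 Anaerobic mGAM cultures of four gut bacterial strains were grown at 37 °C for 27 h in 80 µL wells, starting at OD 0.1 before 1:1 dilution. Compounds were at 20 µM final (sweeteners 50 µM). Whole cultures were extracted with cold acetonitrile/methanol containing 0.1% formic acid and centrifuged. Amines were quantified by LC–triple-quadrupole MS (dynamic MRM) against external calibration curves and drift-corrected within batch. Each value is the fold change versus plate DMSO controls, averaged over 2 biological replicates.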
row,Structure (SMILES),fold change of Tryptamine concentration
1,C[C@@H]1C[C@@H]([C@H](O)CC2CC(=O)NC(=O)C2)C(=O)[C@@H](C)C1 [Cycloheximide],1.01
2,CCNC1(c2cccs2)CCCCC1=O (stereo unspecified) [Tiletamine hydrochloride],1.02
3,CCCC1COC(Cn2cncn2)(c2ccc(Cl)cc2Cl)O1 (stereo unspecified),1.08
4,ClC1C(Cl)C(Cl)C(Cl)C(Cl)C1Cl (stereo unspecified),0.98
5,CN1C[C@H](CNC(=O)OCc2ccccc2)C[C@@H]2c3cccc4c3c(cn4C)C[C@H]21 [Metergoline],0.94
6,O=[N+]([O-])O[C@@H]1CO[C@H]2[C@@H]1OC[C@@H]2O [Isosorbide mononitrate],0.984
7,C[N+]1(C)CCCCC1,1.03
8,N#Cc1nn(-c2c(Cl)cc(C(F)(F)F)cc2Cl)c(N)c1[S+]([O-])C(F)(F)F (stereo unspecified),1.06
9,COCC(=O)N(c1c(C)cccc1C)[C@H](C)C(=O)OC,1.02
10,Cc1cc(C(F)(C(F)(F)F)C(F)(F)F)ccc1NC(=O)c1cccc(I)c1C(=O)NC(C)(C)CS(C)(=O)=O,0.939
11,CC1C=CC=CCCC=CC=CC=CC=CC(OC2OC(C)C(O)C(N)C2O)CC2OC(O)(CC(O)C(O)CCC(O)CC(O)CC(O)CC(=O)OC(C)C(C)C1O)CC(O)C2C(=O)O (stereo unspecified) [Nystatine],1.01
12,CCOC(=O)CC(SP(=S)(OC)OC)C(=O)OCC (stereo unspecified),1.02
13,Fc1ccc([C@]2(Cn3cncn3)O[C@H]2c2ccccc2Cl)cc1 (racemic),0.967
14,O=C(Nc1ccccc1-c1ccc(Cl)cc1)c1cccnc1Cl,0.949
15,CCN(CC)c1nc(C)cc(OP(=S)(OC)OC)n1,1.06
16,O=C(O[C@H]1C[N+]2(CCCOc3ccccc3)CCC1CC2)C(O)(c1cccs1)c1cccs1 [Aclidinium bromide],0.985
17,CCC(C)(c1ccc(O)cc1)c1ccc(O)cc1 [Bisphenol B],0.962
18,CNC(=O)/C=C(\C)OP(=O)(OC)OC,0.985

row,Structure (SMILES),fold change of Tryptamine concentration
1,CO/C=C(/C(=O)OC)c1ccccc1Oc1cc(Oc2ccccc2C#N)ncn1,1.01
2,C[C@@H]1CN([C@H]2CC[C@](C#N)(c3ccc(F)cc3)CC2)CC[C@]1(C(=O)O)c1ccccc1 [Levocabastine hydrochloride],1
3,O=C(O)c1nc(Cl)ccc1Cl,0.915
4,CCn1cc(C(=O)O)c(=O)c2cc3c(cc21)OCO3 [Oxolinic acid],1
5,CC(C)(C)C(O)(CCc1ccc(Cl)cc1)Cn1cncn1 (stereo unspecified),1.07
6,C[C@]12C=CC(=O)C=C1CC[C@@H]1[C@@H]2CC[C@@]2(C)[C@H]1CC[C@]2(C)O [Methandrostenolone],1.03
7,COP(=S)(OC)Oc1nc(Cl)c(Cl)cc1Cl,0.898
8,O=C(O)C(F)(F)C(F)(F)C(F)(F)C(F)(F)C(F)(F)C(F)(F)F [PFHpA (Perfluoroheptanoic acid)],0.979
9,OCC(O)CCl (racemic),1.08
10,CC(=O)O[C@H]1CC[C@@]2(C)C(=CC[C@@H]3[C@@H]2CC[C@]2(C)C(=O)CC[C@@H]32)C1 [Dehydroisoandosterone 3-acetate],1.04
11,CC(C)N(C(=O)COc1nnc(C(F)(F)F)s1)c1ccc(F)cc1,0.886
12,CC(=O)OCC(=O)[C@H]1CC[C@H]2[C@@H]3CC[C@H]4C[C@H](O)CC[C@]4(C)[C@H]3C(=O)C[C@]12C [Alfadolone acetate],1.02
13,C[C@]12CC[C@@H]3c4ccc(OC(=O)N(CCCl)CCCl)cc4CC[C@H]3[C@@H]1CC[C@@H]2O [Estramustine],0.949
14,CCC(=O)Nc1ccc(Cl)c(Cl)c1,1.02
15,O=P1(N(CCCl)CCCl)NCCCO1 (stereo unspecified) [Cyclophosphamide],1.02
16,Cc1cc(C(C#N)c2ccc(Cl)cc2)c(Cl)cc1NC(=O)c1cc(I)cc(I)c1O (stereo unspecified) [Closantel],0.121 (active)
17,COP(=S)(OC)SCN1C(=O)c2ccccc2C1=O,1.01
18,C#CCOc1ccc(CCNC(=O)C(OCC#C)c2ccc(Cl)cc2)cc1OC (stereo unspecified),0.989
